Consider 40 compounds from PubChem BioAssay (NCI).

SMILES strings stand for the structures. About 83,000 compounds went through this panel and 20% of them were active in at least one assay; those are over-represented in the sample as a whole.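 Method: cells in 96-well plates; compound added at one concentration; 48 h incubation; percent growth measured; values under 10 scored active.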 The source made the active and inactive calls.

The experiment has as its system HCT-116 colon. In words: NCI-60 one-dose screen, 48 h (100 = growth as untreated, 0 = no growth, -100 = all killed). Conditions: 10 µM unless noted. As for the experimental part: Growth inhibition of the HCT-116 human tumor cell line is measured as a screen for anti-cancer activity. Cells are grown in 96 well plates and exposed to the test compound for 48 hours. Compounds are tested at a single concentration, which is 10^-5 M for most compounds. The reported endpoint is percent growth (GI% or GIPRCNT), where numbers from 0 - 100% represent growth inhibition, and numbers from -100% - 0 represent cell death. For example, a value of 40 represents 60% growth inhibition. A value of 0 means no net growth occurred over the course of the experiment. A value of -40 indicates 40% of cells at the beginning of the experiment died by the end of the experiment. A value of -100 means all cells are dead at the end of the experiment.
NCI-60 Human Tumor Cell Lines Screen was performed using the standard one-dose NCI protocol, which is described in more detail at https://dtp.cancer.gov/discovery_development/nci-60/default.htm.
Compounds with GIPRCNT values below 10 were considered active. Activity score was based on GIPRCNT using the following formula: […]
Score is 0 for GIPRCNT values of 100 or above, 50 for GIPRCNT values of 0, and 100 for GIPRCNT values of -100.
For the compound `O=C1c2ccccc2C23C(=C(c4cncnc4)c4ccccc42)CCCN13` (stereo not given), the growth was 97.9% (inactive).

`O=S(=O)(NCCCNc1nccc(-c2[nH]c(-c3ccccc3)nc2-c2ccc(F)c(O)c2)n1)c1ccc(C(F)(F)F)cc1`: the growth was 19.1% (inactive).

Turning to `CCCCN1C(=O)/C(=c2\sc3n(c2=O)C2C(NN=3)N(CC)C(=O)N2CC)c2cccc(C)c21` (stereo not given), the growth is 24.8% (inactive).

With `O=C(/C=C/c1cccc(C(F)(F)F)c1)Nc1cccc(C(F)(F)F)c1`, the growth is 21% (inactive).

On to `Cc1[nH]c(C(=O)Nc2ccccc2OCc2cccc(C(=O)NC3CCCNC3)c2)c(Cl)c1Cl` (stereo not given), for which the growth is -67% (active).

For `NC(=O)c1ncn2c(=O)n(CCF)nnc12`, the growth is 47.4% (inactive).

As for `Cc1[nH]c(C(=O)Nc2ccccc2OCc2cccc(C(=O)NC3CCNC3)c2)c(Cl)c1Cl` (stereo not given), the growth is -61.2% (active).

Consider `N#Cc1c(-c2ccc(Br)cc2)cc(-c2c[nH]c3ccccc23)nc1N`, for which the growth was 27.6% (inactive).

In the case of `CC(C)(O)c1cncc(-c2ccc3ncc(C#N)c(N4CCc5cc(F)c(Cl)cc54)c3c2)c1`, the growth is 24.8% (inactive).

Take `Cc1csc(/N=C(N)/N=C(\N)c2cccc(Br)c2)n1`: the growth was 88.8% (inactive).

On to `Brc1ccc(-c2cc(-c3ccc4c(c3)OC=CO4)n[nH]2)s1`, for which the growth was 91.5% (inactive).

In the case of `COc1ccc(/C(=N\NC(N)=S)c2ccc(Cl)cc2)cc1OC`, the growth is 14.9% (inactive).

Take `COc1ccc2c(c1)C=CC1(O2)Oc2ccc(OC)cc2C=C1C` (stereo not given): the growth is 12.4% (inactive).

Regarding `O=[N+]([O-])c1ccc(NC(=S)NNC(=S)Nc2ccc(F)cc2)cc1`, the growth is 83.7% (inactive).

Consider `Cn1cc(-c2cc3ncnc(Nc4ccc(NC(=O)Nc5cc(C(C)(C)C)on5)cc4)c3s2)cn1`, for which the growth is 12.7% (inactive).

For `CCCCCCNC(=O)Oc1ccc(/C(=C(/C)c2ccc(Cl)cc2)c2ccc(OCCN3CCCCCC3)cc2)cc1`, the growth is 30.9% (inactive).

As for `Cc1[nH]c(C(=O)Nc2ccc(C(=O)NCC3CCNCC3)cc2OC(C)C)c(Cl)c1Cl`, the growth was 33.2% (inactive).

On to `CCOC(=O)c1ccc(NC2=C(Cl)C(=O)c3nc(C)ccc3C2=O)cc1`, for which the growth is 7.29% (active).

Consider `CC(=C(c1ccc(OCCCN(C)C)cc1)c1ccc(OCCCN(C)C)cc1)c1ccc(Cl)cc1`, for which the growth was 64.6% (inactive).

Turning to `CCOP(=O)(OCC)OC[C@]12CCC(C)(C)C[C@H]1C1=CC[C@@H]3[C@@]4(C)CC[C@H](OP(=O)(OCC)OCC)C(C)(C)[C@@H]4CC[C@@]3(C)[C@]1(C)CC2`, the growth was 18.5% (inactive).

As to `CN1c2ccccc2Sc2cc(/C=N/Nc3ccnc4cc(Cl)ccc34)ccc21`, the growth is 57.3% (inactive).

For the compound `C#CCOc1cccc(-c2nc(N)nc(Nc3ccccc3SSc3ccccc3Nc3nc(N)nc(-c4cccc(OCC#C)c4)n3)n2)c1`, the growth was 45.7% (inactive).

Consider `CCOC(=O)c1cccc(NC2=C(Cl)C(=O)c3nc(C)ccc3C2=O)c1`, for which the growth was 76.7% (inactive).

Consider `CNC(=O)c1cc(-n2ccc3cc(NC(=O)Nc4ccc(N5CCN(C)CC5)c(C(F)(F)F)c4)ccc32)ccn1`, for which the growth is -17.4% (active).

As for `O=C(CSc1nc2ccccc2c(=O)n1-c1ccc(Cl)cc1)N/N=C/c1ccc(Oc2ccc(Cl)cc2)cc1`, the growth is -67.8% (active).

For `COc1ccccc1Cn1cc(C#N)c(N)c1C(=O)c1ccc(Br)cc1`, the growth is 93.9% (inactive).

In the case of `O=C(N/N=C\c1ccc([N+](=O)[O-])cc1)c1ccc2nc(-c3ccc(Br)cc3)[nH]c2c1`, the growth is -37.2% (active).

Consider `Cc1ccc(/C=N/Nc2nc(Nc3ccccc3)nc(Nc3ccc(S(N)(=O)=O)cc3)n2)cc1`, for which the growth is 51.3% (inactive).

In the case of `CCN(CC)c1ccc(/C=N/NC(=O)c2ccc(NS(C)(=O)=O)cc2)cc1`, the growth was 21.3% (inactive).

Turning to `COc1ccc(NC2=C(Br)C(=O)C(C)=C(C)C2=O)cc1OC`, the growth was 90.7% (inactive).

Regarding `C[C@H](Nc1ncnc2ccc(-c3cnc(Cl)c(NS(C)(=O)=O)c3)cc12)c1ccccc1`, the growth is -61.4% (active).

Turning to `COc1ccc(-c2cc(-c3ccc(N(C)C)cc3)n3c(n2)nc2ccccc23)cc1`, the growth is 15.8% (inactive).

With `CC/C(=C(/c1ccc(Cl)cc1)c1ccc(OCCN)cc1)c1ccccc1`, the growth was 56% (inactive).

Turning to `CC[C@]12C=CCN3CC[C@]4(C(=C(C(=O)OC)C1)Nc1cc5c(cc14)[C@@H]1[C@H](O5)[C@@H](O)[C@@]4(CC)CC(C(=O)OC)=C5Nc6cc(O)ccc6[C@@]56CCN1C46)C32` (stereo not given in full), the growth was -70.5% (active).

`COc1ccc(C(C)=C(c2ccc(OCCN3CCCCCC3)cc2)c2ccc(OCCN3CCCCCC3)cc2)cc1`: the growth is -93% (active).

Turning to `Cc1cc(Br)ccc1-n1cc(C#N)c(N)c1C(=O)c1ccc(Br)cc1`, the growth was 88.6% (inactive).

Consider `CN(C)S(=O)(=O)c1ccc(-c2nc(C(Cl)Cl)nc3cc(-c4ccc(F)cc4)nn23)cc1`, for which the growth was -0.738% (active).

With `CC1CCN(CC(=O)Nn2c(COc3ccccc3)nc3ccccc3c2=O)CC1`, the growth is 81.9% (inactive).

`COc1ccc(/C=N/NC(=O)c2c(N)nn(C)c2Nc2ccccc2)cc1Oc1ccccc1`: the growth is 79.8% (inactive).

As to `O=C1C(SCc2ccccc2)=C(Cl)CN1c1ccccc1`, the growth is 88.5% (inactive).
